# Laboratory results taken from PubChem BioAssay.
# Activity calls are given as the source filed them.
# Key:
# [1] = tested on: Plasmodium falciparum Sir2 (PF13_0152, Sir2A); test: Plasmodium falciparum Sir2A binding compounds – biochemical, small-molecule microarray, 635 nm fluorescence, primary screen (AID 1098); conditions: fluorescence 635 nm, higher = more signal;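 also: score merges spot fluorescence intensity with its signal-to-noise ratio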
# [2] = probe aDKK1 binding to arrayed compounds – biochemical, biotinylated probe, 635/667 nm fluorescence, primary screen (AID 1099); conditions: small-molecule microarray, higher = more signal;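 also: score merges 667nm spot fluorescence with signal to noise across triplicate slides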
# [3] = probe aCHRDL2 binding to arrayed compounds – biochemical, biotinylated probe, 635/667 nm fluorescence, primary screen (AID 1100); conditions: small-molecule microarray, higher = more signal
# [4] = change in splice reporter luminescence, either direction, cell-based, HEK293, spliceosome inhibition project, primary screen (AID 1101); conditions: HEK293 splicing luciferase reporter, 24 h, higher = more signal, called active from +8 up or from −8 down;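 also: HEK293 cells carrying a splicing-competent luciferase reporter gene; test concentration not given here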
# [5] = biological target: Fibroblast growth factor 10 (Homo sapiens) (UniProt O15520); test: compounds binding fibroblast growth factor 10 – biochemical, small-molecule microarray, 635 nm fluorescence, primary screen (AID 1102); conditions: FGF10 binding, fluorescence 635 nm, higher = more signal
# [6] = tested on: glycogen synthase kinase-3 (GSK3A per assay name; protocol says GSK3B); test: compounds binding glycogen synthase kinase-3 – biochemical, small-molecule microarray, 635 nm fluorescence, GSK3A, primary screen (AID 1103); conditions: fluorescence 635 nm, higher = more signal; also: the record names both GSK3A and GSK3B
# [7] = biological target: Epidermal growth factor receptor (Homo sapiens) (UniProt P00533); test: compounds binding epidermal growth factor receptor – biochemical, small-molecule microarray, 635 nm fluorescence, primary screen (AID 1104); conditions: EGFR binding, higher = more signal;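 also: score merges 667 nm emission intensity with spot signal to noise over triplicate slides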
# [8] = biological target: Follistatin-related protein 3 (Homo sapiens) (UniProt O95633); test: compounds binding follistatin-related protein 3 – biochemical, small-molecule microarray, 635 nm fluorescence, primary screen (AID 1105); conditions: FSTL3 binding, higher = more signal;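 also: score merges emission near 667 nm and signal to noise per printed spot across three slides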
# [9] = biological target: Dickkopf-related protein 1 (Homo sapiens) (UniProt O94907); test: small molecules binding DKK1 protein – biochemical, small-molecule microarray, 635 nm fluorescence scan, primary screen (AID 1106); conditions: higher = more signal;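 also: score merges emission near 667 nm with signal to noise over three replicate slides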
# [10] = tested on: Inhibin beta A chain (activin A); test: small molecules binding activin A – biochemical, small-molecule microarray, 635 nm fluorescence scan, primary screen (AID 1107); conditions: INHBA, higher = more signal;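 also: mouse activin A protein probed at 4.33 µg/mL on printed slides; score merges bound-protein fluorescence near 667 nm with spot signal-to-noise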
# [11] = tested on: Human papillomavirus type 1a protein E7 (residues 44-93); test: small molecules binding HPV E7 44-93 – biochemical, small-molecule microarray, residues 44-93, 635 nm fluorescence, primary screen (AID 1108); conditions: fluorescence 635 nm, higher = more signal;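 also: E7 fragment applied at 1 µg/mL in TBST for 1 h at 4 C; score combines spot fluorescence with its signal to noise ratio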
# [12] = hepatitis C replication reporter changes, two-sided – Huh7 cells, luciferase reporter, HCV replication inhibitor project, primary screen (AID 1109); conditions: Huh7 HCV replicon luciferase reporter, 48 h; higher = more signal;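 also: huh7 hepatoma cells harbouring a luciferase neomycin HCV replicon reporter; luciferase luminescence as measure of HCV replicon replication; test concentration not given here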
# [13] = biological target: Left-right determination factor 2 (Homo sapiens) (UniProt O00292); test: small molecules binding LEFTY2 protein – biochemical, small-molecule microarray, 635 nm fluorescence scan, primary screen (AID 1110); conditions: higher = more signal
# [14] = biological target: Calmodulin-1 (Homo sapiens) (UniProt P0DP23); test: small molecules binding calmodulin-1 with EGTA – biochemical, small-molecule microarray, Cy5-labelled CALM1, profiling panel (AID 1111); conditions: Cy5-CALM1 binding fluorescence, higher = more signal;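 also: labelled calmodulin applied in Tris saline Tween buffer holding calcium plus EGTA and DTT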
# [15] = biological target: Calmodulin-1 (Homo sapiens) (UniProt P0DP23); test: small molecules binding Ca-loaded calmodulin-1 – biochemical, small-molecule microarray, Cy5-labelled CALM1, plus calcium, artefact control for SMM control-protein annotation, profiling panel (AID 1112); conditions: Cy5-CALM1 binding fluorescence, higher = more signal;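 also: score merges spot fluorescence with signal to noise from triplicate slides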
# [16] = probe aWnt5a binding to arrayed compounds – biochemical, biotinylated probe, 635/667 nm fluorescence, primary screen (AID 1113); conditions: small-molecule microarray, higher = more signal;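 also: score merges 667 nm fluorescence intensity with signal-to-noise per printed feature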
# [17] = probe aShh binding to arrayed compounds – biochemical, biotinylated probe, 635/667 nm fluorescence, primary screen (AID 1114); conditions: small-molecule microarray, higher = more signal;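 also: probe is biotin-labelled aShh protein from a stem cell growth factor screen; measures binding of labelled protein to compounds printed on the slide; score merges feature fluorescence at 667 nm with signal-to-noise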
# [18] = probe aNog binding to arrayed compounds – biochemical, biotinylated probe, 635/667 nm fluorescence, primary screen (AID 1115); conditions: small-molecule microarray, higher = more signal;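 also: probe is biotinylated aNog protein used at 0.15 µg/mL for 1 h at 4 C; z-score combines 667 nm fluorescence of each spot with its signal to noise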
# [19] = biological target: Torsin-1A-interacting protein 1 (Homo sapiens) (UniProt Q5JTV8); test: compound microarray binding of lysate hLAP1 – cell lysate, small-molecule microarray, COS7 lysate, 635/667 nm fluorescence, primary screen (AID 1116); conditions: 635 nm fluorescence, higher = more signal
# [20] = biological target: Alpha-bungarotoxin (Bungarus multicinctus) (UniProt P60615); test: compounds binding labelled alpha-BTX control protein – biochemical, small-molecule microarray, Alexa647 label, 635/667 nm fluorescence, artefact control for SMM control protein annotation, profiling panel (AID 1117); conditions: alpha-BTX-A647 binding fluorescence, higher = more signal
# Alpha-bungarotoxin (Bungarus multicinctus), sequence (P60615 whole entry, looked up): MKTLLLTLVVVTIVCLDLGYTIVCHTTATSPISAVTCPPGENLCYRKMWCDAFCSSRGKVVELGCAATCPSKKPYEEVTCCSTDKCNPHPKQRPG
# Dickkopf-related protein 1 (Homo sapiens), sequence (O94907 whole entry, looked up): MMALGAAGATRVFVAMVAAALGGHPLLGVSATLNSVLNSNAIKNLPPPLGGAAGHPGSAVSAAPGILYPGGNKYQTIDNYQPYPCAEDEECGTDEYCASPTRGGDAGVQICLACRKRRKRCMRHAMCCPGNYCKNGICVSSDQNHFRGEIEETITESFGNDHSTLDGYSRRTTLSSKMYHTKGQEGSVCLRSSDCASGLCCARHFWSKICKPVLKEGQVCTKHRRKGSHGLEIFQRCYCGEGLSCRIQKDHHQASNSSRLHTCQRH
# Follistatin-related protein 3 (Homo sapiens), sequence (O95633 whole entry, looked up): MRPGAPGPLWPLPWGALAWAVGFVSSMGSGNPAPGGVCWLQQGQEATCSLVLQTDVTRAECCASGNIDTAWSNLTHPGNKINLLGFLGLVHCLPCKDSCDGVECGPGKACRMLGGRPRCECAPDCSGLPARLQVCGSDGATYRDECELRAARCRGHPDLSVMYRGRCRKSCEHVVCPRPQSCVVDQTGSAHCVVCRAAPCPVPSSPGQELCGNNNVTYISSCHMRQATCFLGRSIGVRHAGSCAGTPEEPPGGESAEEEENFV
# Torsin-1A-interacting protein 1 (Homo sapiens), sequence (Q5JTV8 whole entry, looked up): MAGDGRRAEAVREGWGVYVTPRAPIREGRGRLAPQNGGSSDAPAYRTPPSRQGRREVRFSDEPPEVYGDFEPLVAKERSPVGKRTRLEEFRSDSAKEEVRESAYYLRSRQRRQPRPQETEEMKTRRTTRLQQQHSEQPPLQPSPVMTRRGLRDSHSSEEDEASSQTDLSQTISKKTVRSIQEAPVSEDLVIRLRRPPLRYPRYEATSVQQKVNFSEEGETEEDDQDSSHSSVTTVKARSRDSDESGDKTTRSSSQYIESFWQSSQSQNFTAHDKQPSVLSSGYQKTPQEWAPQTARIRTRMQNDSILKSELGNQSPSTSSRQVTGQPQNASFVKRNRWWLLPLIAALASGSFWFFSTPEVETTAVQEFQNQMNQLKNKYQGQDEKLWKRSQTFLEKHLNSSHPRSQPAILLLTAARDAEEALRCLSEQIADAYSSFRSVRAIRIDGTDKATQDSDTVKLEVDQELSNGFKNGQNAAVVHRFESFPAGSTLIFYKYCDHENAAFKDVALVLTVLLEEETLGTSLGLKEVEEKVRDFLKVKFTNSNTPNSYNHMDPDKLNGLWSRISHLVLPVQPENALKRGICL
# Left-right determination factor 2 (Homo sapiens), sequence (O00292 whole entry, looked up): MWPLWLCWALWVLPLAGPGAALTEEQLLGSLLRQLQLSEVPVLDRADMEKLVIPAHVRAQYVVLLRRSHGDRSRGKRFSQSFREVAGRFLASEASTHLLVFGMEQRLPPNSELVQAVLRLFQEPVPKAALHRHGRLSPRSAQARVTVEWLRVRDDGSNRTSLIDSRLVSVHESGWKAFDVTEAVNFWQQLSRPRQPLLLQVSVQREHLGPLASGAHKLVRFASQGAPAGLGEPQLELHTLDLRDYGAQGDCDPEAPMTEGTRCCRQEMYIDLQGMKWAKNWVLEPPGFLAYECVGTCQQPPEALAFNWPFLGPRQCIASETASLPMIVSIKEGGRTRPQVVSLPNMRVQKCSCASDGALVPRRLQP
# Fibroblast growth factor 10 (Homo sapiens), sequence (O15520 whole entry, looked up): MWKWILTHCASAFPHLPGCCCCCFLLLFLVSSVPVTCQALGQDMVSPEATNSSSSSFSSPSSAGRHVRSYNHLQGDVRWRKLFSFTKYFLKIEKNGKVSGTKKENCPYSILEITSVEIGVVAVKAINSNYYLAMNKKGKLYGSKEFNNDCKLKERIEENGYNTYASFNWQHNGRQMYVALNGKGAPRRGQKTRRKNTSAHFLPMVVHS
# Epidermal growth factor receptor (Homo sapiens), sequence (P00533 whole entry, looked up): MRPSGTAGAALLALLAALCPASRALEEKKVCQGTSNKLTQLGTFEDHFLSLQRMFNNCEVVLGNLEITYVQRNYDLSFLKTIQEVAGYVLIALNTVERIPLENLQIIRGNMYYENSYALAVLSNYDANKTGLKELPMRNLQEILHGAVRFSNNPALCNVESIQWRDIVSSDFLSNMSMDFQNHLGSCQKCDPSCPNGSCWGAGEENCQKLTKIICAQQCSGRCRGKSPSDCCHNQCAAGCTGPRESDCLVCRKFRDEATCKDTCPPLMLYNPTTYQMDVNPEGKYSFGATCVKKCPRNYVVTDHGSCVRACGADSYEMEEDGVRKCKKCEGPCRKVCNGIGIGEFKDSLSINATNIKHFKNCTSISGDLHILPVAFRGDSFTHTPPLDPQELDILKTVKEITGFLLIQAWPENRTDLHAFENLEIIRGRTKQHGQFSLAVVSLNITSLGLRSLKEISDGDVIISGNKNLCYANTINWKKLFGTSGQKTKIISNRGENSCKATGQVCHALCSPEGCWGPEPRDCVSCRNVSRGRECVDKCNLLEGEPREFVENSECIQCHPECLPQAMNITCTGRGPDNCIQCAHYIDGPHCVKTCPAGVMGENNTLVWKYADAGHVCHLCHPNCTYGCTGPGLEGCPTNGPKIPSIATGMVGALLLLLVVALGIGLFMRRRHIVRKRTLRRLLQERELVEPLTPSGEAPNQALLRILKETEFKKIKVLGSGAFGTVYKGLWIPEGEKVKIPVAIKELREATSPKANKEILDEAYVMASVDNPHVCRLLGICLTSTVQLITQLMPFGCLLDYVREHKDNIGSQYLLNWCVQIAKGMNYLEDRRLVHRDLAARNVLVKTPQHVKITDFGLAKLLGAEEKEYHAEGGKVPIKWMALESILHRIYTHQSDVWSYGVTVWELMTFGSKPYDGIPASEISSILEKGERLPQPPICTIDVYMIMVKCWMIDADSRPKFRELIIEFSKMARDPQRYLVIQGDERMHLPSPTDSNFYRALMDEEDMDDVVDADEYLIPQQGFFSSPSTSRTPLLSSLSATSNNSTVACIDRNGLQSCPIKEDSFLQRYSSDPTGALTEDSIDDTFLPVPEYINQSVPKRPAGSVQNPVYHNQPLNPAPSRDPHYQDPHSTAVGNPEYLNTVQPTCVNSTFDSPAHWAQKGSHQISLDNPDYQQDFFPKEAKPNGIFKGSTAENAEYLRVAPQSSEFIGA
SMILES,composite z-score [1],composite z-score [2],composite z-score [3],z-score [4],composite z-score [5],composite z-score [6],composite z-score [7],composite z-score [8],composite z-score [9],composite z-score [10],composite z-score [11],z-score [12],composite z-score [13],composite z-score [14],composite z-score [15],composite z-score [16],composite z-score [17],composite z-score [18],composite z-score [19],composite z-score [20]
CN(C)C(=O)[C@@]1(Cc2ccccc2CN=[N+]=[N-])N=C(c2ccc(OCCCO)cc2)O[C@H]1c1ccccc1CN=[N+]=[N-],1.03,0.832,0.915,1.2 (inactive),0.871,-0.581,-0.167,-0.0464,-0.687,0.846,1.27,-2.63,-0.462,1.69,1,0.0655,0.551,0.771,1.56,1.11
C=C(COC)/C(=C/C[C@H](OC(C)=O)c1ccc(OCCO)cc1)c1cc(C(=O)OC)ccc1OC,1.38,0.0841,-0.24,-0.195 (inactive),1.48,0.416,0.148,0.924,0.468,0.72,0.697,-1.13,0.695,-0.24,-0.845,-0.0792,-0.169,0.449,2.13,0.0079
O=C(NCC(F)(F)F)[C@@H]1c2ccccc2C(=O)N(Cc2ccc(OC(F)(F)F)cc2)[C@H]1c1ccc(CO)cc1,1.16,-0.113,0.433,-0.693 (inactive),0.347,-0.285,-0.0633,0.284,0.0428,0.551,1.4,-0.971,0.174,-0.112,0.0084,-0.0704,0.0839,-0.224,0.148,0.173
C=CCNC(=O)[C@H]1[C@@H]2C(=O)O[C@@H](c3ccccc3)[C@@H](c3ccccc3)N2[C@@H](c2ccc(O)cc2)[C@]12C(=O)Nc1ccc(C#CC3(O)CCCCCC3)cc12,1.38,0.0898,0.105,0.558 (inactive),0.155,0.373,-0.612,-0.0182,0.0926,0.697,0.903,-0.979,0.405,0.823,0.215,-0.036,0.0358,0.557,0.854,0.448
CCOC(=O)C[C@H]1[C@H](OC(=O)c2ccccc2-c2ccccc2)[C@@H](NC(=O)C2CCCCC2)c2cc(OCCCO)ccc2N1C(=O)Cc1ccc(OC)cc1,-0.0395,-0.189,0.0017,-0.0496 (inactive),0.0134,-0.625,0.0178,0.138,-0.259,0.489,-0.312,-1.44,-0.0221,-0.0561,-0.326,-0.12,-0.2,-0.136,0.3,-0.0654
COCCOC(=O)N1C(=O)[C@@]2(c3cc(C#CC4=CCCCC4)ccc31)[C@H](c1ccccc1OCCO)N1[C@H](c3ccccc3)[C@H](c3ccccc3)OC(=O)[C@H]1[C@@H]2C(=O)Nc1nc2ccccc2s1,1.09,-0.148,-0.226,-1.62 (inactive),1.08,0.69,0.416,0.981,0.506,0.936,1.33,-2.23,0.526,1.36,0.13,-0.0236,0.0253,0.904,0.666,1.48
COc1ccc(NC(=O)O[C@H]2[C@H](OC(=O)Nc3ccccc3)[C@H](OC(=O)Nc3ccccc3)[C@@H](OC)O[C@@H]2CO)cc1,1.58,0.891,0.816,-0.0162 (inactive),1.27,1.07,-0.171,0.806,0.426,0.593,1.25,-2.76,0.249,0.692,-0.17,0.161,0.163,-0.413,0.634,1.12
O=C1C2C=CC(C(O)c3ccc(F)cc3)N(n3cnnc3)C2C(=O)N1Cc1ccccc1 (stereo not given),-0.284,0.158,0.384,-0.284 (inactive),-0.429,-0.858,-0.273,-0.0469,-0.44,1.12,-0.305,-0.574,-0.856,-0.171,0.451,-0.0781,-0.203,0.146,0.419,-0.39
CCC(CC)C(O)C1C=CC2C(=O)N(c3ccccc3)C(=O)C2N1Nc1ccc(C(C)C)cc1 (stereo not given),1.23,0.789,0.948,-0.0169 (inactive),0.663,1.17,0.0407,0.932,-0.0563,0.916,1.28,-0.652,-0.0146,1.04,0.419,-0.0643,0.698,0.967,1.23,1.27
C=CCN1C(=O)[C@@]2(CCS(=O)(=O)c3ccccc3)N=C(c3ccc(OCCCO)cc3)O[C@H]2c2ccccc21,1.32,0.331,0.482,0.095 (inactive),0.69,1.33,0.958,1.14,0.822,1.18,1.42,-1.97,0.876,1.94,-0.313,0.0215,-0.304,0.906,0.791,1.22
COCCOC(=O)N1C(=O)[C@@]2(c3cc(C#CC4=CCCCC4)ccc31)[C@H](c1ccccc1OCCO)N1[C@H](c3ccccc3)[C@H](c3ccccc3)OC(=O)[C@H]1[C@@H]2C(=O)N1CCCCCCC1,1.17,1.18,-0.624,-0.262 (inactive),1.04,1.26,0.173,0.974,0.818,0.451,1.38,-2.94,0.225,-0.529,0.258,-0.0327,-0.493,-0.345,1.08,0.973
